Measured values taken from PubChem BioAssay (NCATS).
Inconclusive results are not listed. Calls of active or inactive are those of the source. Unless noted, calls follow the shape of the dose curve; as a rule, active = well fitted curve in the direction sought with a large enough effect; inconclusive = small, poorly fitted or top-dose-only effect, or another doubt; inactive = no such curve, though single readings can be large; an effect the other way counts as inactive or inconclusive.

Tests used:
[1] = molecular target: Cytochrome P450 3A4 (Homo sapiens) (UniProt P08684); experiment: qHTS Assay for Inhibitors and Substrates of Cytochrome P450 3A4 (AID 884); also: potency is read from the fitted curve at half-maximal effect; nearly all actives have a fitted effect of over 50% in size
Sequence of Cytochrome P450 3A4 (Homo sapiens) (P08684 whole entry, looked up): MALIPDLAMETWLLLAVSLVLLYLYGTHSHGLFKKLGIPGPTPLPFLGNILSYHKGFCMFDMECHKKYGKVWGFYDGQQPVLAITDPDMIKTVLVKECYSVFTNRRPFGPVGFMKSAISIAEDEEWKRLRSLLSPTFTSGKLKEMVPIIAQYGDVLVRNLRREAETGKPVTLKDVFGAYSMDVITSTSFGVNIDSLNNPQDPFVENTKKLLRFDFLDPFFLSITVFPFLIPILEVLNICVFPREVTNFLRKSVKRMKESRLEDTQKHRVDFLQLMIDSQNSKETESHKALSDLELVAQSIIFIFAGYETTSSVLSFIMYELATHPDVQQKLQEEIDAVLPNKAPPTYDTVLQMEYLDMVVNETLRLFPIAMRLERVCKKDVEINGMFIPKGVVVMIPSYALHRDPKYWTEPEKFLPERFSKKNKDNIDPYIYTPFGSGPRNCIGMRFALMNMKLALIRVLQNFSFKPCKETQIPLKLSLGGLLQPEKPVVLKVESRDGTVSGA
Procedure, shortened: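 20 nM human CYP3A4 with 25 uM Luciferin-PPXE (at KM) in 200 mM KPO4, preincubated 10 min with compound; NADPH regeneration started a 60 min RT reaction. Luciferin detected by luminescence, normalized to 57 uM ketoconazole as full inhibition.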

[2] = molecular target: Cytochrome P450 3A4 (Homo sapiens) (UniProt P08684); experiment: qHTS Assay for Activators of Cytochrome P450 3A4 (AID 885); also: nearly all actives have a fitted effect of over 65% in size
Procedure, shortened: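 Signal was normalized against complete inhibition by 57 uM ketoconazole. The reaction used 20nM CYP3A4 with 25uM Luciferin-PPXE, 10-min compound preincubation and a 60-min NADPH-supported step at RT.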

[3] = molecular target: Rap guanine nucleotide exchange factor 3 (Homo sapiens) (UniProt O95398); experiment: Confirmatory qHTS for antagonist of cAMP-regulated guanine nucleotide exchange factor 3 (EPAC1) (AID 1645880); also: nearly all actives have a fitted effect of over 55% in size; also: potency is read from the fitted curve at half-maximal effect
Sequence of Rap guanine nucleotide exchange factor 3 (Homo sapiens) (O95398 whole entry, looked up): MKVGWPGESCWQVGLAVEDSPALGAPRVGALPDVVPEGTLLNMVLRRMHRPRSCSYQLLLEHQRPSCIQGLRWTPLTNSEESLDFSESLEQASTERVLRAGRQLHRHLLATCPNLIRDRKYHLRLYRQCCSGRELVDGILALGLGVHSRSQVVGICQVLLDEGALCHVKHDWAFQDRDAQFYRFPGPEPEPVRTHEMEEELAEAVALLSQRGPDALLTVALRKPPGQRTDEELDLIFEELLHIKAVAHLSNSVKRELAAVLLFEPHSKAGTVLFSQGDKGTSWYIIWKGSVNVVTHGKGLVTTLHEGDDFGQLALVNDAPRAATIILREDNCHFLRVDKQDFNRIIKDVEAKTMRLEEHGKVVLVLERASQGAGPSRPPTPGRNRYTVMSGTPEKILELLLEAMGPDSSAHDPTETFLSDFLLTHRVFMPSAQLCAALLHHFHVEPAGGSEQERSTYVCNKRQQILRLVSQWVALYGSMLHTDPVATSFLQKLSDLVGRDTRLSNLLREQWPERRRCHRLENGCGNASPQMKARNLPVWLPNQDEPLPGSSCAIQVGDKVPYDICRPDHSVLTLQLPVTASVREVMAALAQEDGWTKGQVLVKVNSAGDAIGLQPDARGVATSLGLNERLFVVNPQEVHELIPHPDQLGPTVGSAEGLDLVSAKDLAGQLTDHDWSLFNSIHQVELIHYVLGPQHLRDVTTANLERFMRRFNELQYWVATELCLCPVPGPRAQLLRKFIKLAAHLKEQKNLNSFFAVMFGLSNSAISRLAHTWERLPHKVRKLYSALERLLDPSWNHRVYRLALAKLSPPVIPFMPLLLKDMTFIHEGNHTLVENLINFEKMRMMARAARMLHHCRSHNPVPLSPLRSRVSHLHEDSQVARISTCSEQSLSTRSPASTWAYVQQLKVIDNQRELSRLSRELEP
Procedure, shortened: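 Nucleotide exchange uses 100 nM EPAC1, 250 nM RAP1B-BODIPY-GDP and 50 uM GDP, with compounds in a concentration-titration series. After 5 min at room temperature, fluorescence (480 nm ex/540 nm em) is read every 5 min for 30 min. Data are normalized to control ATA and DMSO.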

[4] = molecular target: Rap guanine nucleotide exchange factor 3 (Homo sapiens) (UniProt O95398); experiment: Confirmatory qHTS for agonist of cAMP-regulated guanine nucleotide exchange factor 3 (EPAC1) (AID 1645881);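 also: EPAC1 catalysed release of BODIPY-GDP from Rap1B seen as fluorescence loss; 100% = effect of cAMP agonist control; nearly all actives have a fitted effect of over 75% in size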
[5] = molecular target: Rap guanine nucleotide exchange factor 4 (Homo sapiens) (UniProt Q8WZA2); experiment: Confirmatory qHTS for agonist of cAMP-regulated guanine nucleotide exchange factor 4 (EPAC2) (AID 1645884);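 also: nucleotide exchange releases bodipy-GDP from Rap1 and this lowers its fluorescence; % is scaled to controls: 0 for no effect and ±100 for the full control effect; nearly all actives have a fitted effect of over 65% in size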
Sequence of Rap guanine nucleotide exchange factor 4 (Homo sapiens) (Q8WZA2 whole entry, looked up): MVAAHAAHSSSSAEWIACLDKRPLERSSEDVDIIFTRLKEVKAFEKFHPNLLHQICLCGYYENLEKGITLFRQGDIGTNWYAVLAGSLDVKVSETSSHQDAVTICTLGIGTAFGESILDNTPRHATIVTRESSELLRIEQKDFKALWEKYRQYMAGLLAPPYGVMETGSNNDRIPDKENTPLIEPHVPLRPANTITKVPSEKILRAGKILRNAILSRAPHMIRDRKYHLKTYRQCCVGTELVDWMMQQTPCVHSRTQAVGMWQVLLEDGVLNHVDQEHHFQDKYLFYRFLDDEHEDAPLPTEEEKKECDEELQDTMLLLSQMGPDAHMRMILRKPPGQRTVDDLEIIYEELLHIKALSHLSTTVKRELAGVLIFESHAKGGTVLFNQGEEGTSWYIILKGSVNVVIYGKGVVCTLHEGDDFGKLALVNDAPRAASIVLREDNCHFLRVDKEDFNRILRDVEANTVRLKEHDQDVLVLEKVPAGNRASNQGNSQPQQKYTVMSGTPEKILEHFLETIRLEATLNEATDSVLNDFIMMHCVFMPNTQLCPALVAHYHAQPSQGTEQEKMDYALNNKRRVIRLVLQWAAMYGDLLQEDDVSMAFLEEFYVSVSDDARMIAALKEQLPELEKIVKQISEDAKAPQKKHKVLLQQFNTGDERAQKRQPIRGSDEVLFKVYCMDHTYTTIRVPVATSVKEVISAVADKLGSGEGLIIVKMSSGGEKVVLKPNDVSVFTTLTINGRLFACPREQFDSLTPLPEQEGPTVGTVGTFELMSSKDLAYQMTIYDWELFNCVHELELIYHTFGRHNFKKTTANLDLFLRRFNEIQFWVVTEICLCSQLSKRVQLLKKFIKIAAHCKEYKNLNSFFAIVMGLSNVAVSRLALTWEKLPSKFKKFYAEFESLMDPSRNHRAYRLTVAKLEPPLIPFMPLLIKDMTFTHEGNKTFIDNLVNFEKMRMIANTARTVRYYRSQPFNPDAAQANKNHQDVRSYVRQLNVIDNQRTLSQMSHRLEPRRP

[6] = molecular target: Rap guanine nucleotide exchange factor 4 (Homo sapiens) (UniProt Q8WZA2); experiment: Confirmatory qHTS for antagonist of cAMP-regulated guanine nucleotide exchange factor 4 (EPAC2) (AID 1645885); also: nearly all actives have a fitted effect of over 25% in size; also: potency is read from the fitted curve at half-maximal effect; as to activity change, negative = inhibition: % is scaled to controls: 0 for no effect and ±100 for the full control effect
[7] = molecular target: Rap guanine nucleotide exchange factor 3 (Homo sapiens) (UniProt O95398); experiment: Counterscreen qHTS for antagonist of cAMP-regulated guanine nucleotide exchange factor 3 (EPAC1) (AID 1645888);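 also: fluorescence loss as bound BODIPY-GDP is released from Rap1B; % of control where 0% means no effect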
Procedure, shortened: (§1)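 Measured: fluorescence of BODIPY-GDP bound to Rap1B, which falls as exchange proceeds. Conditions include 50 uM competing GDP, 5 and 30 min reads, and a later cAMP challenge for antagonist detection.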

[8] = molecular target: Rap guanine nucleotide exchange factor 3 (Homo sapiens) (UniProt O95398); experiment: Counterscreen qHTS for agonist of cAMP-regulated guanine nucleotide exchange factor 3 (EPAC1) (AID 1645889); also: % of control where 0% means no effect; nearly all actives have a fitted effect of over 40% in size
Procedure, shortened: as §1

[9] = AP1 Signaling Pathway (AID 357; active = well fitted curve in either direction with a large enough effect, not every such curve was filed as active;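 also: ME-180 reporter cells stimulated with EGF at its EC50 level; % is scaled to controls: 0 for no effect and ±100 for the full control effect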)
Procedure, shortened: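 Cells are seeded overnight, exposed to compound titrations and an EC50 level of EGF for 5 hours at 37 °C, then loaded with CCF4 dye for 2.5 hours. Beta-lactamase activity under the AP-1 element is read as a blue/green ratio.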

[10] = NFAT Signaling Pathway (AID 444; active = well fitted curve in either direction with a large enough effect, not every such curve was filed as active;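 also: carbachol stimulus at about its EC50 of 1 µM final; % is scaled to controls: 0 for no effect and ±100 for the full control effect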); details: Jurkat NFAT-bla M1, carbachol, beta-lactamase ratio, 5 h; at 17.2 µM (top of the series)
Procedure, shortened: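 Jurkat cells carrying an NFAT-driven β-lactamase reporter and co-transfected muscarinic M1 receptor were treated with compound plus carbachol (1 uM final, an EC50 level) for 5 h at 37 °C. CCF4 loading followed for 1 h at RT; 460/530 nm ratio gave %activity.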

[11] = Stat Signaling Pathway (AID 446; active = well fitted curve in either direction with a large enough effect, not every such curve was filed as active;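 also: ME-180 cervical cancer cells given 40 pM IL-6 alongside compound; SIE-controlled beta-lactamase reporter measured as 460/530 nm FRET emission ratio; % is scaled to controls: 0 for no effect and ±100 for the full control effect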)
Procedure, shortened: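 Reporter line: ME-180 cervical carcinoma, SIE-beta-lactamase. Treatment: compound with 40 pM IL-6, 5 hrs, 37 C, in low-serum OPTI-MEM with 10 mM HEPES pH 7.3. Detection: 460/530 nm fluorescence.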

[12] = molecular target: Glucocorticoid receptor (Homo sapiens) (UniProt P04150); experiment: GR-GFP Redistribution (AID 450;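 active = compounds whose dose series gives a full or clear partial fitted curve of increased nuclear translocation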; also: potency is read from the fitted curve at half-maximal effect); details: U2OS GR-GFP nuclear translocation, laser cytometry, 2 h
Sequence of Glucocorticoid receptor (Homo sapiens) (P04150 whole entry, looked up): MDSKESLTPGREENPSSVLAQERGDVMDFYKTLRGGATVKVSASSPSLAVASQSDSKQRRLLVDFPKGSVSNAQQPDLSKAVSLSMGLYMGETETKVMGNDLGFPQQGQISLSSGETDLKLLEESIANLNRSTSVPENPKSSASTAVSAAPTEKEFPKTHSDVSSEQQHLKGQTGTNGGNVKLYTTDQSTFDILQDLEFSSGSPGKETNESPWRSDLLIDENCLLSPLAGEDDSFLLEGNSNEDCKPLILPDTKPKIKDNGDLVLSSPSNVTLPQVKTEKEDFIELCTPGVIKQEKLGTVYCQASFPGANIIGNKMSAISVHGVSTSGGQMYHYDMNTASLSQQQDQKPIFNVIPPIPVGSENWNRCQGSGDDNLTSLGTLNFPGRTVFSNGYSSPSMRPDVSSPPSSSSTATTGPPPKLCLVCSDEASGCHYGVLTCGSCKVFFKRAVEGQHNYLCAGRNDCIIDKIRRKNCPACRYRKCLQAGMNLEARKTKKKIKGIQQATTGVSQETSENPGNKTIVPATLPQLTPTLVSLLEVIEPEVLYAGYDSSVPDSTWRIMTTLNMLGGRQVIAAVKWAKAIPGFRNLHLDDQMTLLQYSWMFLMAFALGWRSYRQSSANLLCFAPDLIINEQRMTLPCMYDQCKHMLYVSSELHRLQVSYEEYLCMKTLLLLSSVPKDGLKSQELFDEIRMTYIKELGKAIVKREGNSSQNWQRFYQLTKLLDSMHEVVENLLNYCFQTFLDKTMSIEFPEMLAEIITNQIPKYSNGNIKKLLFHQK

[13] = molecular target: Tumor susceptibility gene 101 protein (Homo sapiens) (UniProt Q99816); experiment: qHTS Assay for Iinhibitors of HIV-1 Budding by Blocking the Interaction of PTAP/TSG101: Hit Validation (AID 651600); also: % is scaled to controls: 0 for no effect and ±100 for the full control effect; nearly all actives have a fitted effect of over 70% in size
Sequence of Tumor susceptibility gene 101 protein (Homo sapiens) (Q99816 whole entry, looked up, the tested form may be a part): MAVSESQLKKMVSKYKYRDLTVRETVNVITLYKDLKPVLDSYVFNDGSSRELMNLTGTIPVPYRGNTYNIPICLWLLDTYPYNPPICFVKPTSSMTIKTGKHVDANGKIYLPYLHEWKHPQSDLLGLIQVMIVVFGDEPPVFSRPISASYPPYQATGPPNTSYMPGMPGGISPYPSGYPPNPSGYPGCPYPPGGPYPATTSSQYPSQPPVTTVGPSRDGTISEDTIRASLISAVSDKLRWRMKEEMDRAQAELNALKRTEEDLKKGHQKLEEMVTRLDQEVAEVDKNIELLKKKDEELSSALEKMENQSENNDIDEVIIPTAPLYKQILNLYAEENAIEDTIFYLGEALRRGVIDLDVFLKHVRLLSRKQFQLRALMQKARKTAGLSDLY
Procedure, shortened: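 Displacement of a FITC-labeled PTAP-motif peptide (50 nM) from the Tsg101 binding domain (10 uM) was monitored by fluorescence polarization after a 20 min room-temperature incubation.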

CC[C@@]1(O)CC(O)c2c(cc3c(c2O)C(=O)c2c(O)ccc(O)c2C3=O)C1C(=O)OC (stereo partly specified)
inactive: Potency [2] | Potency [3] | Potency [4] | Potency [5] | Potency [6]
active: Potency [1] 7.94 µM

CC1=C(O)C(=O)C=C2C1=CC=C1C2(C)CCC2(C)C3CC(C)(C(=O)O)CCC3(C)CCC12C (stereo unspecified)
active: Potency [3] 33.8 µM | Potency [6] 0.953 µM
inactive: Potency [4] | Potency [5] | outcome [7] | Potency [8]

CCCCn1c(O)c(C=NCCN2CCCCC2)c(=O)[nH]c1=O
inactive: outcome [9] | activity change, negative = inhibition [10] -9.1% | outcome [11] | Potency [12] > 20.6 µM | Potency [3] | Potency [4] | Potency [5] | outcome [7] | Potency [8]
active: Potency [6] 75.7 µM

Cc1cccc(N2C(=O)NC(=O)/C(=C\c3cc(C)n(-c4sc5c(c4C#N)CCCC5)c3C)C2=O)c1C
active: Potency [3] 30.1 µM
inactive: Potency [4] | Potency [5] | outcome [7]

CCN(CC)C(=O)Cn1cc(C=C2C(=O)N(C)C(=O)N(C)C2=O)c2ccccc21
active: Potency [3] 79.4 µM
inactive: Potency [13] | Potency [4] | activation [5] 4.19% [at 17.1 µM, percent relative to cAMP agonist control] | activity change, negative = inhibition [6] 3.22% [at 12.7 µM] | activity change, negative = inhibition [7] -5.5% [at 30.8 µM]

Cc1cc(OC(C)C(=O)N[C@H](C(=O)O)c2ccccc2)c2c3c(c(=O)oc2c1)CCC3 (stereo partly specified)
inactive: Potency [3] | Potency [4] | Potency [5] | Potency [8]
active: Potency [6] 42.6 µM

COC(=O)N1C(c2ccccc2)C1c1ccccc1 (stereo unspecified)
inactive: Potency [3] | Potency [4] | activation [5] 10.2% [at 17.1 µM, percent relative to cAMP agonist control] | activity change, negative = inhibition [7] 4.2% [at 30.8 µM]
